Results filed as inconclusive are left out. Calls of active or inactive are those of the source. Unless noted, calls follow the shape of the dose curve; as a rule, active = well fitted curve in the direction sought with a large enough effect; inconclusive = small, poorly fitted or top-dose-only effect, or another doubt; inactive = no such curve, though single readings can be large; an effect the other way counts as inactive or inconclusive.
Key:
[1] = NCATS anti-infectives library activity on HEK293 viability as a counter-qHTS vs the C. elegans viability qHTS (AID 1745854)
Procedure, shortened: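 CellTiter-Glo luminescence, read on a CCD imager, scored viability of HEK293 cells after 24 hr compound exposure at 37C. Library tested in several concentrations, 1:5 steps, up to 41.7 uM; digitonin served as control.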

[2] = S16 Schwann cell PMP22 intronic element beta-lactamase assay (AID 624044; calls by dose curve; also: nearly all actives have a fitted effect of over 15% in size)
Procedure, shortened: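 Beta-lactamase reporter under a PMP22 intronic regulatory element in stable S16 rat Schwann cells; 24 h compound exposure. 460 nm blue signal normalized between DMSO (0%) and potassium clavulanate, with 535 nm FRET tracking viability; curves classed by r2 and response.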

[3] = test system: AS120; assay: qHTS profiling for inhibitors of Plasmodium falciparum proliferation (AID 504749); also: nearly all actives have a fitted effect of over 60% in size; conditions: P. falciparum in erythrocytes, SYBR Green DNA, 72 h; series mostly up to 28.7 µM
Procedure, shortened: (§1)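 In a 72 h erythrocytic culture (37 C, humidified, 5% CO2) at 2.5% hematocrit and 0.3% starting parasitemia, compounds were tested; SYBR Green I in detergent lysis buffer stained parasite DNA overnight.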

[4] = test system: ATS189; assay: as above; conditions: P. falciparum in erythrocytes, SYBR Green DNA, 72 h; series mostly up to 28.7 µM
Procedure, shortened: as §1

[5] = test system: CP185; assay: as above; conditions: P. falciparum in erythrocytes, SYBR Green DNA, 72 h; series mostly up to 28.7 µM
Procedure, shortened: as §1

[6] = test system: CP191; assay: as above; conditions: P. falciparum in erythrocytes, SYBR Green DNA, 72 h; series mostly up to 28.7 µM
Procedure, shortened: as §1

[7] = test system: CP194; assay: as above; conditions: P. falciparum in erythrocytes, SYBR Green DNA, 72 h; series mostly up to 28.7 µM
Procedure, shortened: as §1

[8] = test system: CP203; assay: as above; conditions: P. falciparum in erythrocytes, SYBR Green DNA, 72 h; series mostly up to 28.7 µM
Procedure, shortened: as §1

[9] = test system: CP238; assay: as above; conditions: P. falciparum in erythrocytes, SYBR Green DNA, 72 h; series mostly up to 28.7 µM
Procedure, shortened: as §1

[10] = test system: CP247; assay: as above; conditions: P. falciparum in erythrocytes, SYBR Green DNA, 72 h; series mostly up to 28.7 µM
Procedure, shortened: as §1

[11] = test system: CP268; assay: as above; conditions: P. falciparum in erythrocytes, SYBR Green DNA, 72 h; series mostly up to 28.7 µM
Procedure, shortened: as §1

[12] = test system: CP286; assay: as above; conditions: P. falciparum in erythrocytes, SYBR Green DNA, 72 h; series mostly up to 28.7 µM
Procedure, shortened: as §1

[13] = test system: CP291; assay: as above; conditions: P. falciparum in erythrocytes, SYBR Green DNA, 72 h; series mostly up to 28.7 µM
Procedure, shortened: as §1

[14] = test system: CP305; assay: as above; conditions: P. falciparum in erythrocytes, SYBR Green DNA, 72 h; series mostly up to 28.7 µM
Procedure, shortened: as §1

[15] = test system: CP335; assay: as above; conditions: P. falciparum in erythrocytes, SYBR Green DNA, 72 h; series mostly up to 28.7 µM
Procedure, shortened: as §1

[16] = test system: DFO2036; assay: as above; conditions: P. falciparum in erythrocytes, SYBR Green DNA, 72 h; series mostly up to 28.7 µM
Procedure, shortened: as §1

[17] = test system: DIV30; assay: as above; conditions: P. falciparum in erythrocytes, SYBR Green DNA, 72 h; series mostly up to 28.7 µM
Procedure, shortened: as §1

[18] = test system: TAB109; assay: as above; conditions: P. falciparum in erythrocytes, SYBR Green DNA, 72 h; series mostly up to 28.7 µM
Procedure, shortened: as §1

[19] = test system: TAB113; assay: as above; conditions: P. falciparum in erythrocytes, SYBR Green DNA, 72 h; series mostly up to 28.7 µM
Procedure, shortened: as §1

[20] = test system: W2; assay: as above; conditions: P. falciparum in erythrocytes, SYBR Green DNA, 72 h; series mostly up to 28.7 µM
Procedure, shortened: as §1

Measured: Potency

COc1cc(CNC(=O)CCCC/C=C\C(C)C)ccc1O
inactive: [1]

CCOC(=O)C(CCc1ccccc1)NC1CCc2ccccc2N(CC(=O)O)C1=O (stereo not given)
inactive: [2]

C[C@@H](C(=O)O)c1ccc(-c2ccccc2)c(F)c1
not listed: [1] | [2]
inactive: all other assays above
